The list is not random: actives were taken first. Their share in the collection is about 2.5%.
L3MBTL1 inh – qHTS Assay for the Inhibitors of L3MBTL1; 0.66% of 230,000 active; Potency, µM (series often up to 57.1 µM), for inactives: at the top dose activity, negative = inhibition, actives largely listed as inhibitors; AID 485360, 2010; Lethal(3)malignant brain tumor-like protein 1 (Homo sapiens), Q9Y468; AlphaScreen L3MBTL1–H3K9me1 peptide binding; note: % is set by controls: 0 for no effect and ±100 for the full control effect; nearly all actives have a fitted effect of over 60% in size
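Displacement of a biotinylated histone H3(1-15) peptide monomethylated at Lys9 (75 nM) from L3MBTL1 (50 nM) was measured by AlphaScreen after a 30 min room-temperature compound incubation; cefsulodin titration served as intraplate control.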
Pol kappa inh-1 – qHTS for Inhibitors of Polymerase Kappa | AID 588579, 2011 | Potency, µM (series often up to 107 µM), for inactives: at the highest dose activity, negative = inhibition, actives largely listed as inhibitors | purified Pol kappa, fluorescent DNA synthesis assay, 10 min | 0.53% of 400,000 active | DNA polymerase kappa (Homo sapiens), Q9UBT6; note: % is set by controls: 0 for no effect and ±100 for the full control effect
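Kinetic fluorescence screen: compound preincubated 15 min RT with 10 nM enzyme; 50 nM substrate (final) initiates; reads at 0/10 min.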
POLI inh – qHTS for Inhibitors of Polymerase Iota; 1% of 390,000 active; Pol iota fluorescent replication assay, 10 min; Potency, µM (series often up to 115 µM), inactives show at the highest dose activity, negative = inhibition, hits mostly inhibitors; AID 588590, 2011
Target sequence (Q9UNA4 whole entry, looked up): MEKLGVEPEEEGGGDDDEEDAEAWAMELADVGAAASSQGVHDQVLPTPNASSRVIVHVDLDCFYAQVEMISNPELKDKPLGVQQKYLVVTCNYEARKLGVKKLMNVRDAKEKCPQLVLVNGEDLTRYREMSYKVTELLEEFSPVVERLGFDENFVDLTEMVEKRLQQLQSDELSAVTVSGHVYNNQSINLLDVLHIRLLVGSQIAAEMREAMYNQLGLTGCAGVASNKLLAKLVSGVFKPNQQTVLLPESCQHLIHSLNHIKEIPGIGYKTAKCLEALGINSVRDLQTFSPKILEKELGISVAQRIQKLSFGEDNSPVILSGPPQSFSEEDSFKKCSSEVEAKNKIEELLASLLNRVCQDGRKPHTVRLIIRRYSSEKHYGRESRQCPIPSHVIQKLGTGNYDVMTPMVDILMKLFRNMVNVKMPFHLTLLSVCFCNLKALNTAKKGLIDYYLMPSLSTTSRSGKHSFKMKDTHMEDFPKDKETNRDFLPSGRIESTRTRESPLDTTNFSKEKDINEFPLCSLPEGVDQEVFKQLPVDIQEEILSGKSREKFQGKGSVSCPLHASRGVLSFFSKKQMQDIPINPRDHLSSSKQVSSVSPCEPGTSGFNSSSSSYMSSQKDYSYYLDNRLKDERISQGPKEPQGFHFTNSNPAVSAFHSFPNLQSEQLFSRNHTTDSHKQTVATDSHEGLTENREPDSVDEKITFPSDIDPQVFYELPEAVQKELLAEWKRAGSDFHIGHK
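Pol iota at 10 nM preincubated 15 min with compounds at room temperature; reaction started with fluorescent substrate, 50 nM final. Fluorescence read kinetically at 0 and 10 min; buffer-only wells as negative control.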
APE1 inh – qHTS Assay for Inhibitors of the Human Apurinic/apyrimidinic Endonuclease 1 (APE1); DNA repair nuclease/redox regulator APEX1 (Homo sapiens), P27695; AID 2517, 2012; 0.35% of 350,000 active; recombinant APE1, TAMRA/BHQ-2 abasic DNA cleavage fluorescence; Potency, µM (titrated, usually from 65.8 µM), without a hit: at the top dose activity change, negative = inhibition, actives largely listed as inhibitors;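 note: plate controls were vehicle for no effect and reference inhibitor for full effect; nearly all actives have a fitted effect of over 55% in size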
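Step 1: APE1 (0.75 nM) with compound, 15 min RT. Step 2: add 50 nM fluorophore/quencher THF duplex. Step 3: three fluorescence reads 60 s apart (525/598 nm); read 3 minus read 1 = reaction progress.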
POLB inh – qHTS Assay for Inhibitors of DNA Polymerase Beta; 1.3% of 340,000 active; AID 485314, 2010; P06746; Potency, µM (series often up to 114 µM), for inactives: at the top dose activity change, negative = inhibition, hits mostly inhibitors; Pol beta primer extension/strand displacement, fluorescence kinetic; note: % is set by controls: 0 for no effect and ±100 for the full control effect
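Preincubation: enzyme (10 nM) with compound, 15 min, RT. Reaction: substrate added to 50 nM final. Reads: 0 and 10 min. Analysis: normalized, Hill fit.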
Pol eta inh-1 – qHTS for Inhibitors of Polymerase Eta; DNA polymerase eta (Homo sapiens), Q9Y253; recombinant Pol eta, fluorescent DNA replication assay; Potency, µM (titrated, usually from 114 µM), for the others: top-dose activity change, negative = inhibition, actives largely listed as inhibitors; 1.2% of 390,000 active; note: % is set by controls: 0 for no effect and ±100 for the full control effect
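Pol eta (10 nM) was preincubated with compounds for 15 min at room temperature, after which fluorescent replication substrate (50 nM final) was added to start the reaction. Fluorescence was read kinetically at 0 and 10 min.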
Pol kappa inh-2 – qHTS for Inhibitors of Polymerase Kappa: Confirmatory Assay for Cherry-picked Compounds; Potency, µM, actives largely listed as inhibitors; shares compounds with Pol eta inh-1; purified Pol-kappa, fluorescent strand-displacement substrate; 76% of 920 active
Pol eta inh-2 – qHTS for Inhibitors of Polymerase Eta: Confirmatory Assay for Cherry-picked Compounds; 64% of 2,600 active; AID 720502, 2013; shares compounds with Pol eta inh-1; Potency, µM, most hits filed as inhibitors; Pol eta primer extension, TAMRA/BHQ fluorescence, 10 min
Numbers without * were called inactive; [ ] = dose if it differs, or a comment. Calls come from the whole dose curve; as a rule, active = well fitted curve in the direction sought with a large enough effect; inconclusive = small, poorly fitted or top-dose-only effect, or another doubt; inactive = no such curve, though single readings can be large; an effect the other way counts as inactive or inconclusive. Potency is the fitted concentration of half-maximal effect.

For Cc1cc(SCC(=O)N/N=C/c2ccc(O)c(O)c2)nc2ccccc12 the results were L3MBTL1 inh inconclusive, Pol kappa inh-1 inconclusive, POLI inh 50.1µM*, APE1 inh -12.7%, POLB inh 8.91µM*, Pol eta inh-1 20µM* and Pol eta inh-2 37.9*.
`CCOc1ccc(C2c3c(oc4ccc(C)cc4c3=O)C(=O)N2CCCN(C)C)cc1OC` (stereo not drawn) gave Pol kappa inh-1 0.4%[60.1 µM], POLI inh 15.9%, POLB inh -5.3% and Pol eta inh-1 -19.0%.
`O=C(Cc1nnc(NC(=O)c2ccccc2)s1)N/N=C\c1ccc(O)c(O)c1` gave L3MBTL1 inh -0.3%[2.29 µM], Pol kappa inh-1 3.16µM*, POLI inh 2.24µM*, APE1 inh inconclusive, POLB inh 7.08µM*, Pol eta inh-1 3.16µM*, Pol kappa inh-2 9.47* and Pol eta inh-2 37.9*.
For O=C(O)CCc1ccc(S(=O)(=O)Nc2cc(C(F)(F)F)ccc2N2CCCC2)cc1 the results were L3MBTL1 inh inconclusive, Pol kappa inh-1 inconclusive, POLI inh 25.1µM*, APE1 inh inconclusive, Pol eta inh-1 22.4µM*, Pol kappa inh-2 inconclusive and Pol eta inh-2 60.1*.
For Cc1cccc(-n2ncc(C(=O)NCc3ccc4c(c3)OCO4)c2C2CCN(C(=O)OC(C)(C)C)CC2)c1 the results were Pol kappa inh-1 -7.0%, POLI inh -2.6%, POLB inh 38.3% and Pol eta inh-1 2.5%.
`COc1cc(N(C(C)=O)c2ccc(O)c(C(=O)O)c2)c2ncccc2c1` gave Pol eta inh-1 50.1µM* and Pol eta inh-2 84.9*.
CC1(C)S[C@@H]2[C@H](NC(=O)C(N)c3ccccc3)C(=O)N2[C@H]1C(=O)OC1OC(=O)c2ccccc21 (stereo partly drawn) was read as APE1 inh 3.4%[21 µM].
Cc1c(CCC(=O)N[C@@H](CC(C)C)C(=O)O)c(=O)oc2cc3oc4c(c3cc12)CCCC4 was read as Pol kappa inh-1 -3.3%, POLI inh -29.7%, APE1 inh 25.5%, POLB inh -1.2% and Pol eta inh-1 5.6%.
CCOc1ccc(Nc2nc(Cc3nnc(SCC(=O)O)o3)cs2)cc1 was read as L3MBTL1 inh inconclusive, Pol kappa inh-1 inconclusive, POLI inh inconclusive, APE1 inh inconclusive, POLB inh 79.4µM*, Pol eta inh-1 50.1µM* and Pol eta inh-2 inconclusive.
Screening N#Cc1c(-c2ccc(Cl)c([N+](=O)[O-])c2)no[n+]1[O-] returned Pol eta inh-2 75.7*.
Cc1ccc(NC(=O)COC(=O)c2ccc(C)c(S(=O)(=O)N3CCOCC3)c2)cc1 was read as L3MBTL1 inh -8.6%, Pol kappa inh-1 -13.6%, POLI inh 22.0%, APE1 inh -28.7% and Pol eta inh-1 -23.4%.
For O=C(C1CC(=O)N(c2ccc(Cl)cc2)C1)N1CCN(Cc2ccc3c(c2)OCO3)CC1 (stereo not drawn) the results were Pol kappa inh-1 -7.7%, POLI inh -4.0%, APE1 inh -7.1%, POLB inh 17.0% and Pol eta inh-1 -11.9%.
